About 220 (0.063%) of roughly 350,000 compounds were called active. Another 4% or so got no clear call; they are omitted. Calls follow the shape of the dose curve; as a rule, active = well fitted activation curve with a large enough effect; inconclusive = small, poorly fitted or top-dose-only effect; inactive = no such curve, though single readings can be large or run the other way. This excerpt belongs to a sample that is enriched for actives.
assay: qHTS for Activators of Integrin-Mediated Alleviation for Muscular Dystrophy; details: alpha7betagal myoblasts, beta-gal FDG fluorescence, 48 h; series mostly up to 38.3 µM; also: nearly all actives have a fitted effect of over 60% in size
Procedure, shortened: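 alpha7betagal+/- myoblasts (passage 13, 250/well) treated 48 h at 37C with compounds at 1:260 dilution of DMSO stock. Lysed, then beta-galactosidase activity read as FDG fluorescence (ex 480/em 540) after 30 min, with pre-read for autofluorescence.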
Potency is read from the fitted curve at half-maximal effect.

Potency, active:
CC(C)NC(=S)NN=C1CCCCCCCCCCC1 3.16 µM

Potency, inactive:
CN(c1ccccc1)S(=O)(=O)c1ccc(C(=O)NCc2cccnc2)cc1
CC(OC(=O)c1cccc(S(=O)(=O)N2CCOCC2)c1)C(=O)NCC1CCCCC1 (stereo not given)
OCC1OC(n2cnc3c(N4CCCC4)ncnc32)C(O)C1O (stereo not given)
CSC1=NN(c2ccccc2)CN(c2ccccc2)N1C
Cc1ccc(S(=O)(=O)N2C[C@H]3n4c(=O)ccc(=O)n4C[C@H](OC(=O)NC4CCCC4)[C@@]3(O)C2)cc1
CCN(CC)C(=O)C1=C(C)N(Cc2ccc(F)cc2)C(=O)C(CC(=O)NCc2cccc3ccccc23)C1 (stereo not given)
COc1ccc(S(=O)(=O)N2CCC(C(=O)NCCC(=O)Nc3ccccc3OC)CC2)cc1
COc1cccc(NC(=O)N(C)C[C@@H]2Oc3ncc(Br)cc3C(=O)N([C@@H](C)CO)C[C@H]2C)c1
CC(C)(C)NC(=O)C(=O)NN=C1CCCCCCC1
COc1ccc(-c2c(C#N)cnc(C)c2C)c(O)c1OC
CC1(C)OC(=O)C2=C(CC(c3ccccc3)OC2CCc2ccccc2)O1 (stereo not given)
COc1ccccc1-c1n[nH]nc1C1=CC(=O)CC(C)(C)C1
C=CCn1nc(C(=O)OCC)cc1-c1sc(NC(=O)c2ccccc2)nc1C
CCOC(=O)C1CCN(C(=O)c2ccc3c(=O)n4nc(Nc5ccccc5CC)sc4nc3c2)CC1
O=C(Nc1ccc2c(c1)[C@@H]1C[C@@H](CC(=O)N3CCCCC3)O[C@@H](CO)[C@@H]1O2)NC1CCCCC1
C[C@H]1CN([C@@H](C)CO)C(=O)CCCn2nncc2CO[C@@H]1CN(C)S(=O)(=O)c1cccc(C#N)c1
O=C1c2ccccc2-c2ccccc2NC1O (stereo not given)
Cn1ncc([N+](=O)[O-])c1C(=O)Nc1cc(Cl)ccc1Cl
C[C@H]1CN([C@@H](C)CO)S(=O)(=O)c2ccc(-c3cccc(F)c3)cc2O[C@@H]1CN(C)C
O=C(NCCOc1ccccc1)N1[C@H]2CC[C@@H]1C=C(c1ccc(F)cc1OCc1ccccc1)C2
CNC(=O)c1ccc(CN(C)C(=O)c2cc(C3CC3)nc3c2cnn3C(C)C)cc1
CC1(c2cccc(Br)c2)NC(=O)N(CC(=O)NCCC2=CCCCC2)C1=O (stereo not given)
O=C(CCc1ccc(O)cc1)NN=Cc1cc(Br)ccc1O
COc1ccccc1C(=O)NC(=S)Nc1ccc(N2CCOCC2)cc1
COc1ccc(-c2ccc3[nH]c4c(c3c2)CCN2C[C@H]3[C@H](C)ON(C)[C@H]3C[C@@H]42)cc1
COc1ccc(-c2ccc(CN3C(CC(C)C)C(=O)N(Cc4cn(CC5CCCCC5)nn4)CCS3(=O)=O)cc2)cc1 (stereo not given)
COc1ccc(NC(=O)c2cc(=O)[nH]c3ccccc23)cc1S(=O)(=O)N1CCOCC1
CC1(C)CC(=O)C=C(c2ccccc2CO)C1=O
O=S(=O)(c1cccc(C(F)(F)F)c1)N1c2ccccc2-n2cccc2C1c1cccnc1 (stereo not given)
CC1CCCC(NC(=O)COC(=O)c2ccccc2C(=O)N(C)C2CCCCC2)C1C (stereo not given)
CC1(C)CN(CCc2ccccc2)C(=O)[C@H]1CC(=O)Nc1ccc(Br)cc1
O=C(NCCS(=O)(=O)N1CCN(c2ccccc2)CC1)c1cc(=O)c2ccccc2o1
Cn1c(CCN2CCN(c3ccccn3)CC2)nc2cc(NS(=O)(=O)c3ccc(F)cc3)ccc21
C[C@@H]1CN([C@@H](C)CO)C(=O)CCCn2cc(nn2)CO[C@H]1CN(C)S(=O)(=O)c1ccc(-n2cccn2)cc1
Cc1ccc(CCNC(=O)CN2C(=O)CSc3ccc(S(=O)(=O)N4CCOCC4)cc32)cc1
C/C(=N\NC(=S)NC(C)C)c1ccc(C(C)(C)C)cc1
CCCCCCN1C[C@@H](O)[C@H](n2cc(COC(=O)c3ccccc3)nn2)C[C@@H]1c1ccc(Cl)cc1
C[C@@H]1CN([C@H](C)CO)C(=O)c2cc(-c3ccc(F)cc3)cnc2O[C@H]1CN(C)C(=O)c1ccc(F)cc1
CCOC(=O)C(C(=O)c1ccccc1)C(c1ccccc1)c1nccc2ccccc12 (stereo not given)
CCOC(=O)c1cnn2c(SC)ncnc12
CNC(=O)C[C@H]1C(=O)N(c2ccc(OC)cc2)C[C@@H]1Cc1ccccc1
CCOC(=O)C(=Cc1ccccc1)C(=O)c1ccccc1
O=C(OCc1ccccc1)N1CCC2CC1c1ccc(-c3ccc4c(c3)OCO4)cc12 (stereo not given)
Cc1ccc(S(=O)(=O)N2C[C@@H](C)[C@]3(C2)[C@H](O)[C@H](OC(=O)NCc2ccccc2)C[C@H]2C(=O)N(c4ccccc4)C(=O)[C@H]23)cc1
O=C(C[C@H]1C[C@@H]2c3cc(NC(=O)C4CCC4)ccc3O[C@@H]2[C@H](CO)O1)NC1CCCCC1
CC(=O)c1ccccc1NC(=O)COC(=O)C1COc2ccccc2O1 (stereo not given)
CCN1CCN(CCNC(=O)c2ccc3c(c2)NC(=O)/C(=C\c2cccc(Cl)c2)S3)CC1
CC(=O)Nc1ccc2nc(NC(=O)CS(=O)(=O)c3ccc(F)cc3)sc2c1
Cc1ccc(S(=O)(=O)N2CCOCC2)cc1NC(=O)c1ccncc1
Cc1ccn(CC(=O)NC2CCCN(Cc3ccccc3F)C2)n1 (stereo not given)
COCCNC(=O)CSc1nc(N)c(NC(=O)c2ccco2)c(=O)[nH]1
O=C(NCCN1CCOCC1)C1CCN(S(=O)(=O)c2ccccc2)CC1
Cc1ccc(-c2ccc(CN3C(C(C)C)C(=O)N(Cc4cn(CCC5OCCO5)nn4)CCS3(=O)=O)cc2)cc1 (stereo not given)
CN(C)C(CNC(=O)c1cccc(S(=O)(=O)N2CCc3ccccc3C2)c1)c1ccccc1 (stereo not given)
COc1ccc(OC)c(C(=O)NC2CCCc3c2cnn3-c2cc(C)cc(C)c2)c1 (stereo not given)
CC(C)c1cc(C(=O)NC2CCCCCC2)c2ccccc2n1
C[C@@H]1CCCCO[C@H](CN(C)Cc2ccccc2)[C@@H](C)CN([C@H](C)CO)C(=O)c2cc(NS(=O)(=O)c3ccc(Cl)cc3)ccc2O1
CCOc1ccc(S(=O)(=O)NCCC(=O)NNC(=O)c2ccc(F)cc2)cc1
Cc1ccc(NC(=O)Cn2sc3ccccc3c2=O)cc1
O=C(CSc1ncn[nH]1)Nc1nc2c(F)c(F)c(F)cc2s1
Cc1cc2cc3n(c2nn1)N=C(Cl)CC3
C[C@H]1CN([C@@H](C)CO)C(=O)c2cc(C3=CCCCC3)cnc2O[C@@H]1CN(C)C(=O)Cc1ccccc1
CCCCCCn1c(=O)n2n(c1=O)C[C@]1(OC(=O)NCc3ccc(OC)c(OC)c3)CN(S(=O)(=O)c3ccc(C)cc3)C[C@]1(O)C2
CSc1ncccc1C(=O)N1CCCC(Nc2ccc(F)c(F)c2)C1 (stereo not given)
C[C@H](CO)N1C[C@H](C)[C@@H](CN(C)S(=O)(=O)c2ccc(Oc3ccccc3)cc2)OCc2cn(nn2)CCCC1=O
Cc1cc(Cl)ccc1C(=O)C1CCCN(C(=O)c2ccc3c(c2)OCO3)C1 (stereo not given)
c1ccc2c(c1)nnn2-c1ccncc1
CCN(CC)CCN(C(=O)c1ccc2c(c1)CCCC2)c1nc2c(OC)cccc2s1
CCCCCCNC(=O)O[C@H]1CN(C(=O)OC(C)C)N(C(=O)OC(C)C)[C@@H]2CN(S(=O)(=O)c3ccc(C)cc3)C[C@]12O
CC1=C(C(=O)Nc2cccc(C(=O)NCC(C)c3ccccc3)c2)SCCO1 (stereo not given)
CCOC(=O)c1cc(-c2sc(NC(=O)c3ccccc3)nc2C)n(-c2ccc(Br)cc2)n1
Cc1ccn2c(-c3csc(Nc4ccc(C(=O)O)cc4)n3)c(C)nc2c1
Cc1cccc(C(=O)C(O)(c2ccccc2)C2CCCCC2=O)c1 (stereo not given)
CCOC(=O)c1cc(-c2sc(NC(=O)c3ccccc3)nc2C)n(Cc2ccccc2)n1
C[C@@H]1CN([C@H](C)CO)S(=O)(=O)c2ccc(C#C[C@@H](C)O)cc2O[C@@H]1CN(C)Cc1ccc(-c2ccccc2)cc1
C[C@@H]1CN([C@@H](C)CO)C(=O)CCCn2nncc2CO[C@H]1CN(C)C(=O)Nc1ccc(C(F)(F)F)cc1
Cc1ccc(NC(=O)c2ccco2)cc1
C[C@H](CO)N1C[C@H](C)[C@@H](CN(C)Cc2ccc3c(c2)OCO3)OCc2cnnn2CCCC1=O
CCN(CC)C(=O)C1=C(C)N(Cc2ccc(OC)cc2)C(=O)C(CC(=O)NCc2ccco2)C1 (stereo not given)
C[C@H](CO)N1C[C@H](C)[C@@H](CN(C)C(=O)c2cnccn2)Oc2ncc(Br)cc2C1=O
O=C1[C@H]2[C@@H](c3ccc(C(F)(F)F)cc3)N[C@]3(CCCN(Cc4ccc(Cl)cc4)C3=O)[C@H]2C(=O)N1Cc1ccccc1
NC(=S)NN=Cc1ccc(OC(=O)COc2cc(Cl)c(Cl)cc2Cl)cn1
COc1ccc(S(=O)(=O)N2CCN(CC(=O)N3CCNC3=O)CC2)cc1OC
CCc1ccccc1NC(=O)CN1CCN(C(=O)c2cc(C3CC3)nn2-c2ccccc2)CC1
N#CCCN(C(=O)Nc1ccc(Cl)c(Cl)c1)C1CCCCC1
COc1ncnc2c1ncn2CCCNCCN1CCOCC1
Cc1ccc(-c2ccc(CN3C(C(C)C)C(=O)N(Cc4cn(CCC5OCCCO5)nn4)CCS3(=O)=O)cc2)cc1 (stereo not given)
O[C@H]1C[C@H](c2ccc(Cl)cc2)N(Cc2cccs2)C[C@@H]1n1cc(C2CC2)nn1
CCOc1cc(/C=N/NC(=O)c2ccncc2)cc(Br)c1O
